Data published in the supplement of paper PMC10849652.
The full data set covers some 7,900 targets. This sample favours those with a hit. About 0.6% of all pairs of compound and target were hits.

What was measured:
Assay in all cases: log2 fold change, soluble protein after heating vs DMSO (PISA); higher = thermal stabilisation; K562 cells, 10 uM, 30 min; active = over 0.2 and 3.5 SD of the protein, either way, in both replicates (recomputed)
[1] = compound: C1=CC=C(C=C1)[C@H](COC2=CC3=C(C=C2)NC(=O)N3)NC(=O)C4=CC=CN(C4=O)CC5=CC(=C(C=C5)F)F
Method in brief: (§1)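 K562 cells (2×10^6 cells/mL) were treated with 10 μM compound for 30 min, and aliquots were heated for 3 min over 48°C-58°C. Pooled aliquots were extracted in PBS with 0.5% NP-40 at 4°C, and the supernatant after 21,000xg for 90 min was measured by TMTpro 16plex LC-MS/MS with channel sums equalised. Reported thermal stability, relative to control samples and from duplicates, is a log2 fold change.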

[2] = compound: CC1=C(SC2=C1C(=N[C@H](C3=NN=C(N32)C)CC(=O)N)C4=CC=C(C=C4)Cl)C
Method in brief: as §1

[3] = compound: Cc1sc2c(c1C)C(c1ccc(Cl)cc1)=N[C@@H](CC(=O)OC(C)(C)C)c1nnc(C)n1-2
Method in brief: as §1

[4] = compound: c1ccc([C@@H]2C[C@H]2NC2CCNCC2)cc1
Method in brief: as §1

[5] = compound: CC1=C2C(=CC=C1)N=C(N(C2=O)C3=CC=CC=C3C)CN4C=NC5=C(N=CN=C54)N
Method in brief: as §1

Measured: log2 fold change

ROMO1 (UniProt P60602)
Chain of UniProt P60602 (P60602 whole entry, looked up): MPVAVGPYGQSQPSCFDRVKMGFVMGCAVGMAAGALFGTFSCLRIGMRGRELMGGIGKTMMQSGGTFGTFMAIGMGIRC
inactive: [1] 0.045 | [2] -0.061 | [3] 0.172 | [4] 0.082

RPL31 (UniProt P62899)
inactive: [1] 0.106 | [2] -0.241 | [5] -0.22 | [3] 0.202 | [4] 0

SCO2 (UniProt O43819)
Chain of UniProt O43819 (O43819 whole entry, looked up): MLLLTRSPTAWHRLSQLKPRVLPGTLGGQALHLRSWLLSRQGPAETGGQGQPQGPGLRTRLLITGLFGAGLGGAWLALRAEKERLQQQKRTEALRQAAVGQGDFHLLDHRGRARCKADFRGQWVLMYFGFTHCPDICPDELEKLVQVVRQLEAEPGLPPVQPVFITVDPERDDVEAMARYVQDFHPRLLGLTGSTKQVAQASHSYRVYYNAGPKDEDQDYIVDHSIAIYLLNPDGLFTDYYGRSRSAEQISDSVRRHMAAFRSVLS
inactive: [1] -0.03 | [2] -0.108 | [5] -0.041 | [3] -0.098 | [4] 0.023

RBMY1E (UniProt A6NEQ0)
inactive: [1] 0.063 | [2] -0.02 | [3] 0.001 | [4] 0.145

RHOXF2 (UniProt Q9BQY4)
Chain of UniProt Q9BQY4 (Q9BQY4 whole entry, looked up): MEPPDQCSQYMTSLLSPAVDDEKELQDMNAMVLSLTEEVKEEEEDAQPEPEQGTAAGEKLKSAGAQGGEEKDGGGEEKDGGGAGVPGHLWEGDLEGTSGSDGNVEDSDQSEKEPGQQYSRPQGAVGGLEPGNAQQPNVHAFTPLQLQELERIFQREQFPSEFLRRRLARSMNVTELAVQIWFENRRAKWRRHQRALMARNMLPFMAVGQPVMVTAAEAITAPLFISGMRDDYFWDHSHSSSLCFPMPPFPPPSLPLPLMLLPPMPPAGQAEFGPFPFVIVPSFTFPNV
inactive: [1] 0.004 | [2] -0.031 | [5] 0.024 | [3] 0.012 | [4] 0.057

ROR2 (UniProt Q01974)
inactive: [1] -0.062 | [2] 0.004 | [5] 0.023 | [3] -0.048 | [4] -0.035

SAP30 (UniProt O75446)
inactive: [2] -0.006 | [5] -0.002 | [4] -0.032

RPS3A (UniProt D6R9B6)
inactive: [3] 0.248

SEPTIN5 (UniProt Q99719)
Chain of UniProt Q99719 (Q99719 whole entry, looked up): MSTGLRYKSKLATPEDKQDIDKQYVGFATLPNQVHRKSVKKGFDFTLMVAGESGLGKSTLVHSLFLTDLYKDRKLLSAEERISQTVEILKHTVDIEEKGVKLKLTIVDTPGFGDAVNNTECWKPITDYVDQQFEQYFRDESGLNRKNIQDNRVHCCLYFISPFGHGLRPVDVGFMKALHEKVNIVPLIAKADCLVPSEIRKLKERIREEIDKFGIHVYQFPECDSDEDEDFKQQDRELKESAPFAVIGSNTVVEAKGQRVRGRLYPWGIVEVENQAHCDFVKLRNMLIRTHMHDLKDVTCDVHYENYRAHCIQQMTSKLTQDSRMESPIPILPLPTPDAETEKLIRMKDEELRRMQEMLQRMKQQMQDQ
inactive: [1] -0.021 | [2] 0.069 | [5] 0.014 | [3] -0.045 | [4] -0.016

SDC3 (UniProt O75056)
inactive: [2] -0.012 | [5] 0.071 | [3] -0.044 | [4] 0.052

RNF26 (UniProt Q9BY78)
inactive: [1] 0.005 | [5] -0.104

RUFY3 isoform 3 (UniProt Q7L099)
inactive: [2] -0.004 | [5] 0.061 | [3] 0.016 | [4] 0.029

SEMG2 (UniProt Q02383)
inactive: [1] 0.038 | [2] 0.063 | [3] -0.047 | [4] -0.066

RABGGTA (UniProt Q92696)
inactive: [1] -0.105 | [2] 0.084 | [5] 0.035 | [3] 0.014 | [4] -0.024

SERINC1 (UniProt Q9NRX5)
inactive: [1] 0.021 | [5] 0.027 | [3] -0.08

RBM22 (UniProt Q9NW64)
inactive: [1] 0.033 | [2] -0.022 | [5] -0.013 | [3] 0.027 | [4] 0.049

RAB3D (UniProt O95716)
inactive: [1] 0.023 | [2] -0.105 | [5] 0.007 | [3] -0.082 | [4] 0.201

SAMD4B (UniProt Q5PRF9)
inactive: [1] 0.107 | [2] -0.027 | [3] 0.039 | [4] 0.058

SEC16A isoform 5 (UniProt O15027)
Chain of UniProt O15027 (O15027 whole entry, looked up): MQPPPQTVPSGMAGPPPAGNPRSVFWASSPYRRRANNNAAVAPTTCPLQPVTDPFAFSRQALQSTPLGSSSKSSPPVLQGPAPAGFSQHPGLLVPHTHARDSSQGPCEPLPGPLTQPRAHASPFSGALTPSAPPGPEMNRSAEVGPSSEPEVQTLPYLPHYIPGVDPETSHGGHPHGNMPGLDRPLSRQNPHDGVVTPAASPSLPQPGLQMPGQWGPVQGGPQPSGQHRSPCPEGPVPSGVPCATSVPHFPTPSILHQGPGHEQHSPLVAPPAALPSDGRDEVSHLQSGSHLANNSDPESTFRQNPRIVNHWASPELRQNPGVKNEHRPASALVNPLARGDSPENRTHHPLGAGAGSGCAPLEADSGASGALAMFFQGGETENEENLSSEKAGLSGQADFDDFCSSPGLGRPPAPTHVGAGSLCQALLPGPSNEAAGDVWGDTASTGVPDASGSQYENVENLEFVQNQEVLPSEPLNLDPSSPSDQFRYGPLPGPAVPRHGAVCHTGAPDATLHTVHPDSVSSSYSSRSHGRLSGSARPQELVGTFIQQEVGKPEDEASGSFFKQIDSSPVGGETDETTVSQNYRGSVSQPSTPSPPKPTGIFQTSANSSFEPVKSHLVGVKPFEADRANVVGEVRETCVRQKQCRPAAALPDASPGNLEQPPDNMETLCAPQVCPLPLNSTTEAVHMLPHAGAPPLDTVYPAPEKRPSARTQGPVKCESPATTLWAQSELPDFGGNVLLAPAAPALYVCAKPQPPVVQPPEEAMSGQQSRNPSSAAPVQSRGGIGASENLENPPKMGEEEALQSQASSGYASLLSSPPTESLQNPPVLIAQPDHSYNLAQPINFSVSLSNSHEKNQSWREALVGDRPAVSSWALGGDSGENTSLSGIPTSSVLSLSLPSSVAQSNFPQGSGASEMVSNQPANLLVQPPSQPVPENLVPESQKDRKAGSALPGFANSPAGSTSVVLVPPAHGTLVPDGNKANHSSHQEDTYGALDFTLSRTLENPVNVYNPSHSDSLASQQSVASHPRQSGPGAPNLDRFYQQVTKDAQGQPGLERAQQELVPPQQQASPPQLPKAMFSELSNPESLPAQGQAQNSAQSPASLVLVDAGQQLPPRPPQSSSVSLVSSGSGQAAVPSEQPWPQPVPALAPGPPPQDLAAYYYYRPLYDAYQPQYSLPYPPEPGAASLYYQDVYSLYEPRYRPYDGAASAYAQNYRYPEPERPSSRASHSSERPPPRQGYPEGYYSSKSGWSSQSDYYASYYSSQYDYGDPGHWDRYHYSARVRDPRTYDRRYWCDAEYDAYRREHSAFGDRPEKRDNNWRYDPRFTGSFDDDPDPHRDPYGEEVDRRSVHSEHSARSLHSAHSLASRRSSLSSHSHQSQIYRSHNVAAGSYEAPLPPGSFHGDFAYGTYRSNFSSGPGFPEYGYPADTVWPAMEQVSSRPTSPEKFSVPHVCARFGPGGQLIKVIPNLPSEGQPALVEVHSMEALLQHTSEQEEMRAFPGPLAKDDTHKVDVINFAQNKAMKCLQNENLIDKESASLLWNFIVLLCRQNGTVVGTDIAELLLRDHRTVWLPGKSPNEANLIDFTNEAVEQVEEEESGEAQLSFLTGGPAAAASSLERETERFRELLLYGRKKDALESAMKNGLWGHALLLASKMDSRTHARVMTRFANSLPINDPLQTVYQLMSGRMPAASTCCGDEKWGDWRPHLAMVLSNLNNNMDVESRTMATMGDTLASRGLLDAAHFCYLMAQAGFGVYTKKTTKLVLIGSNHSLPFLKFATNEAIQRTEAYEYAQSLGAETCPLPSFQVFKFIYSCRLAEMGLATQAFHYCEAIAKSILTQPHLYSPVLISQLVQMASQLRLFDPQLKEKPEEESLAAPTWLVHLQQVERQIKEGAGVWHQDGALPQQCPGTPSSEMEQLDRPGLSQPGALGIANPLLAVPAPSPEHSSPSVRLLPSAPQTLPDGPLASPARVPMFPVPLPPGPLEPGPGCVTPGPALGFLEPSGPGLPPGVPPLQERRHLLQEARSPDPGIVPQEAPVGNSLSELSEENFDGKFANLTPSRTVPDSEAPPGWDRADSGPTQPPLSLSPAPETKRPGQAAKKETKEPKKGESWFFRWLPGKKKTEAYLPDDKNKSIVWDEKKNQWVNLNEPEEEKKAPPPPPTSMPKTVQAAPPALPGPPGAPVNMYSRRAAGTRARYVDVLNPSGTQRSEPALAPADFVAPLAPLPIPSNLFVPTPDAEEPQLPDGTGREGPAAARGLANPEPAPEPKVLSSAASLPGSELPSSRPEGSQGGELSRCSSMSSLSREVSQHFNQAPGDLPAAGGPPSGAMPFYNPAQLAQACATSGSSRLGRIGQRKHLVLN
inactive: [1] 0.014 | [2] 0.012 | [5] 0.154 | [3] 0.011 | [4] -0.006

RABGAP1L isoform 5 (UniProt Q5R372)
inactive: [1] 0.027 | [2] 0.027 | [3] 0.113 | [4] 0.066

RMDN2 isoform 2 (UniProt Q96LZ7)
inactive: [5] 0.164

RICTOR isoform 3 (UniProt Q6R327)
inactive: [3] 0.043

RAB8B (UniProt Q92930)
inactive: [1] 0.004 | [2] -0.006 | [5] -0.222 | [3] 0.033 | [4] -0.062

RBM26 isoform 2 (UniProt Q5T8P6)
Chain of UniProt Q5T8P6 (Q5T8P6 whole entry, looked up): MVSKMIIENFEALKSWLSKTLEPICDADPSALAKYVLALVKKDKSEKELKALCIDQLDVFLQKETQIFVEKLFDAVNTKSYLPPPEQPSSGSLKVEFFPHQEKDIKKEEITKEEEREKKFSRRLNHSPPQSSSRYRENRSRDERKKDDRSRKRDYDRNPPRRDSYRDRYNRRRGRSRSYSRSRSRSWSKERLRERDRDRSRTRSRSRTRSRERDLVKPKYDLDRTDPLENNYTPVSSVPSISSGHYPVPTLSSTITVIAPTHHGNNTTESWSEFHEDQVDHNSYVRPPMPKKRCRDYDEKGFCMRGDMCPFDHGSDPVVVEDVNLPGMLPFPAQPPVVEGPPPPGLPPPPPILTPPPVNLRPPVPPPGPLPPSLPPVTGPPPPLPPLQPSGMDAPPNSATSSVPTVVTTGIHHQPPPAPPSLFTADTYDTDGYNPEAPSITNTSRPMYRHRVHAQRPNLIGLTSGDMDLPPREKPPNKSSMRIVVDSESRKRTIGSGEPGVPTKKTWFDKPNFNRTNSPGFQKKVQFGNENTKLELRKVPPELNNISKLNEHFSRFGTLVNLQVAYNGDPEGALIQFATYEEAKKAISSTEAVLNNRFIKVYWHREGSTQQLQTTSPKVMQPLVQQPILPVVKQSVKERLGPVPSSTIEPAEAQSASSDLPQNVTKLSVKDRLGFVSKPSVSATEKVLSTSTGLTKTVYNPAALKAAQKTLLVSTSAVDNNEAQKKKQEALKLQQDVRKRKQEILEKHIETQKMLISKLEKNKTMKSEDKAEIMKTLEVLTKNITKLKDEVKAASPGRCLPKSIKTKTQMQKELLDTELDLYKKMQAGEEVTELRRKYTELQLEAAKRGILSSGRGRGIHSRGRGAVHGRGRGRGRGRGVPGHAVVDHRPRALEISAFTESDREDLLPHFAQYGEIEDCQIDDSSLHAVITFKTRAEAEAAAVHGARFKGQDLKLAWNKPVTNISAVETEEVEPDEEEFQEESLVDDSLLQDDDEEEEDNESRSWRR
inactive: [1] -0.068 | [2] 0.016 | [5] 0.144 | [3] -0.011 | [4] 0.012

SDCBP isoform 2 (UniProt O00560)
inactive: [1] -0.08 | [3] 0.169

SART3, A0A499FI31
inactive: [1] -0.008 | [2] 0.015 | [5] 0.056 | [3] -0.08 | [4] -0.006

SIK3 (UniProt H0Y4E8)
inactive: [2] 0.034 | [5] 0.025 | [3] 0.118 | [4] 0.028

SASH1 (UniProt O94885)
inactive: [1] -0.044 | [2] 0.092 | [5] 0.037 | [3] -0.045 | [4] -0.161

RAB33B (UniProt Q9H082)
inactive: [1] 0.003 | [2] -0.028 | [5] 0.116 | [3] -0.016 | [4] 0.069

RBM12 (UniProt Q9NTZ6)
inactive: [1] -0.039 | [2] 0.023 | [5] 0.077 | [3] -0.064 | [4] -0.006

RPS3 (UniProt E9PJN9)
inactive: [3] 0.141

RUNX1 isoform 8 (UniProt Q01196)
inactive: [1] -0.042 | [5] 0.025

RBM48 isoform 2 (UniProt Q5RL73)
Chain of UniProt Q5RL73 (Q5RL73 whole entry, looked up): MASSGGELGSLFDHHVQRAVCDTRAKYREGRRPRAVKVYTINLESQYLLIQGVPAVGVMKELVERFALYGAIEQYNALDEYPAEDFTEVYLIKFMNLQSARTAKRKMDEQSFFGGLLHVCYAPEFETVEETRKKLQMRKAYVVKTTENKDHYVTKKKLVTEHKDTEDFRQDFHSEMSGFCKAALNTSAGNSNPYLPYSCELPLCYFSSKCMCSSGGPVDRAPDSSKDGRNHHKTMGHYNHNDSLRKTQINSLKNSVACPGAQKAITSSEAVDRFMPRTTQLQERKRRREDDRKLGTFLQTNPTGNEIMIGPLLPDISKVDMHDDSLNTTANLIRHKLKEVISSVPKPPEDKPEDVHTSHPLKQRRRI
inactive: [1] 0.008 | [2] 0.058 | [3] -0.36 | [4] 0.113

RIC8A isoform 3 (UniProt Q9NPQ8)
inactive: [1] -0.033 | [2] 0.02 | [5] 0.015 | [3] -0.041 | [4] -0.094

RPS19 (UniProt M0R2L9)
inactive: [3] 0.183

RBM6 (UniProt P78332)
inactive: [2] -0.075 | [3] 0.012 | [4] 0.076

SH2D1B (UniProt O14796)
Chain of UniProt O14796 (O14796 whole entry, looked up): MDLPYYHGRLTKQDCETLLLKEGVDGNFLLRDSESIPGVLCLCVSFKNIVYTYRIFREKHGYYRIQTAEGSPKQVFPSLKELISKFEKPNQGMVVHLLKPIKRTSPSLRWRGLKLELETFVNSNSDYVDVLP
inactive: [2] 0.205 | [5] -0.047 | [3] 0.003 | [4] 0.033

SDHAF4 (UniProt Q5VUM1)
inactive: [1] 0.053 | [2] 0.16 | [3] -0.025 | [4] 0.073

S100A10 (UniProt P60903)
inactive: [1] 0.651 | [2] 0.061 | [3] -0.127 | [4] -0.01

SF3B5 (UniProt Q9BWJ5)
Chain of UniProt Q9BWJ5 (Q9BWJ5 whole entry, looked up): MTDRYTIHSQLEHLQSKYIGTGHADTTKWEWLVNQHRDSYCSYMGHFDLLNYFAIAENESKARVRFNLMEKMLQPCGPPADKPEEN
inactive: [1] 0.056 | [5] -0.032 | [3] 0.007
